Results reported in the supplement of paper PMC10849652.
The full data set covers some 7,900 targets. This sample favours those with a hit. About 0.6% of all pairs of compound and target were hits. A number with no mark means an inactive call.

The targets below were run with C[C@@H](Oc1cc(-c2cnn(C3CCNCC3)c2)cnc1N)c1c(Cl)ccc(F)c1Cl [crizotinib] (assay: log2 fold change, soluble protein after heating vs DMSO (PISA); higher = thermal stabilisation; K562 cells, 10 uM, 30 min; active = over 0.2 and 3.5 SD of the protein, either way, in both replicates (recomputed)).
Procedure, shortened: (§1)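 Quantification of soluble protein used TMTpro 16plex LC-MS/MS, with channel sums equalised. Samples were the supernatant after 21,000xg for 90 min of pooled aliquots from K562 cells (2×10^6 cells/mL) treated with 10 μM compound for 30 min, heated for 3 min over 48°C-58°C, and extracted in PBS with 0.5% NP-40 at 4°C. Values, from duplicates, describe thermal stability against control samples on a log2 fold-change scale.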

Sequence of UniProt Q99627 (Q99627 whole entry, looked up): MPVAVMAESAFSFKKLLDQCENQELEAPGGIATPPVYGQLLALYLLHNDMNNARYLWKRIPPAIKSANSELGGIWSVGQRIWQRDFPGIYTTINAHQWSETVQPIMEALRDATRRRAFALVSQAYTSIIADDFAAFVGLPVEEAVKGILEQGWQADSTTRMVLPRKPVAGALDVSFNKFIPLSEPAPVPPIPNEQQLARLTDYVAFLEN
Sequence of UniProt Q13137 (Q13137 whole entry, looked up): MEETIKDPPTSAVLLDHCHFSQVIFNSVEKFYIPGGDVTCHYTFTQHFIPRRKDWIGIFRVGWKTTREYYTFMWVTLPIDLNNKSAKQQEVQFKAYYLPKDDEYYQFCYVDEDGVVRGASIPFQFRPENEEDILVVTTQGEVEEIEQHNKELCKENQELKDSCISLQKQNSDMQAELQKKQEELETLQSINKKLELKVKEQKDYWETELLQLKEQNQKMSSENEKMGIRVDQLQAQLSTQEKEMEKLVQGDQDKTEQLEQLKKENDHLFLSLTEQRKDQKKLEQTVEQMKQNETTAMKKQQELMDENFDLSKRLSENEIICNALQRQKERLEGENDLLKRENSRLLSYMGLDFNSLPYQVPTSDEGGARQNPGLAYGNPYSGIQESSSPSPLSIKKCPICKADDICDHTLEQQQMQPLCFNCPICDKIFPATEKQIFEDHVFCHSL
Sequence of UniProt Q8NHZ8 (Q8NHZ8 whole entry, looked up): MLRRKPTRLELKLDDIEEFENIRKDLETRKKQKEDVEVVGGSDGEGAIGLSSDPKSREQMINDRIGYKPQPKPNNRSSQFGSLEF
Sequence of UniProt Q9NXV6 (Q9NXV6 whole entry, looked up): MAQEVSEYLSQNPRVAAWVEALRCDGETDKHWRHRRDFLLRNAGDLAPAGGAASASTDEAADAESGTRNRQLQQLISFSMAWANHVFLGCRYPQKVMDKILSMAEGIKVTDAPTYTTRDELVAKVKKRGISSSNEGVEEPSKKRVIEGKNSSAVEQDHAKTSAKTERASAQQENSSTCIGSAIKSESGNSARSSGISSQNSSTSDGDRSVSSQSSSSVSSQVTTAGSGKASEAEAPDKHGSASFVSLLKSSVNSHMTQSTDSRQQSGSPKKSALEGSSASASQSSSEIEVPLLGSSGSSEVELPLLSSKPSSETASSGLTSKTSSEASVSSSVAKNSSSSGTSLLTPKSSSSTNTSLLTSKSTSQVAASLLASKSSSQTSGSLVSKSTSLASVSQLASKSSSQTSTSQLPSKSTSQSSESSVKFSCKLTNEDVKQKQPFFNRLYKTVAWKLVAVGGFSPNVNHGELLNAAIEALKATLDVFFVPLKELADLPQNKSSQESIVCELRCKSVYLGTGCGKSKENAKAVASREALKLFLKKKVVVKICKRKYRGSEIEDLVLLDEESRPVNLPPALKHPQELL
Sequence of UniProt Q96KP4 (Q96KP4 whole entry, looked up): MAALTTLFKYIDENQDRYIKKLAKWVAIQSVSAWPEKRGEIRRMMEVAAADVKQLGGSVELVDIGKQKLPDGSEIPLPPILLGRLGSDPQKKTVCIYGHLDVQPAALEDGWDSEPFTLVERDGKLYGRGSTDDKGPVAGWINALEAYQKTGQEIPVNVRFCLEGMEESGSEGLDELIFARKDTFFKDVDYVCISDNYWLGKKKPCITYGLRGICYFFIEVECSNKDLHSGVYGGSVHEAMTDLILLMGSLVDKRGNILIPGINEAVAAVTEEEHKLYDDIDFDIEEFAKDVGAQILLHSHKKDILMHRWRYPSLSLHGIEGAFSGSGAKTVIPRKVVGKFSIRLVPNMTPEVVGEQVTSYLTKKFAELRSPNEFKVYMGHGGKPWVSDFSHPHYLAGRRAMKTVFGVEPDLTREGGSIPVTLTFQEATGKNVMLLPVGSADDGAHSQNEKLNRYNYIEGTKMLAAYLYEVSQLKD
Sequence of UniProt Q86X83 (Q86X83 whole entry, looked up): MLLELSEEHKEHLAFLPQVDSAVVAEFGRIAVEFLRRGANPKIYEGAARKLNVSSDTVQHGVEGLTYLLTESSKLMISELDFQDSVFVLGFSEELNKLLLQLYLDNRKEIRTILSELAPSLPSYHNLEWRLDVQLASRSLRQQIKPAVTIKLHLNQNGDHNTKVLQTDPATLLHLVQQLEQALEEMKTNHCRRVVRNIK
Sequence of UniProt Q96JB5 (Q96JB5 whole entry, looked up): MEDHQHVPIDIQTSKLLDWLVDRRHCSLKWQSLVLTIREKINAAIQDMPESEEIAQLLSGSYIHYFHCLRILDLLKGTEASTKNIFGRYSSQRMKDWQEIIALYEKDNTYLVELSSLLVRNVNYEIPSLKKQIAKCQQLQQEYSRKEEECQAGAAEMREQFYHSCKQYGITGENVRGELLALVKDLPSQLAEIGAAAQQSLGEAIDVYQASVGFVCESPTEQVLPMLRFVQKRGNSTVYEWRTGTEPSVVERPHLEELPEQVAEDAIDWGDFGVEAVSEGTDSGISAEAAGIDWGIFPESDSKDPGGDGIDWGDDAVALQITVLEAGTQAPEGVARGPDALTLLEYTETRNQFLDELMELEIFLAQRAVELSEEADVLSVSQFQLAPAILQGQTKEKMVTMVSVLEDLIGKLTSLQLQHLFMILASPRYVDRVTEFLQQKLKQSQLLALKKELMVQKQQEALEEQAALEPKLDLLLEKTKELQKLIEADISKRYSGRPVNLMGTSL
Sequence of UniProt Q14004 (Q14004 whole entry, looked up): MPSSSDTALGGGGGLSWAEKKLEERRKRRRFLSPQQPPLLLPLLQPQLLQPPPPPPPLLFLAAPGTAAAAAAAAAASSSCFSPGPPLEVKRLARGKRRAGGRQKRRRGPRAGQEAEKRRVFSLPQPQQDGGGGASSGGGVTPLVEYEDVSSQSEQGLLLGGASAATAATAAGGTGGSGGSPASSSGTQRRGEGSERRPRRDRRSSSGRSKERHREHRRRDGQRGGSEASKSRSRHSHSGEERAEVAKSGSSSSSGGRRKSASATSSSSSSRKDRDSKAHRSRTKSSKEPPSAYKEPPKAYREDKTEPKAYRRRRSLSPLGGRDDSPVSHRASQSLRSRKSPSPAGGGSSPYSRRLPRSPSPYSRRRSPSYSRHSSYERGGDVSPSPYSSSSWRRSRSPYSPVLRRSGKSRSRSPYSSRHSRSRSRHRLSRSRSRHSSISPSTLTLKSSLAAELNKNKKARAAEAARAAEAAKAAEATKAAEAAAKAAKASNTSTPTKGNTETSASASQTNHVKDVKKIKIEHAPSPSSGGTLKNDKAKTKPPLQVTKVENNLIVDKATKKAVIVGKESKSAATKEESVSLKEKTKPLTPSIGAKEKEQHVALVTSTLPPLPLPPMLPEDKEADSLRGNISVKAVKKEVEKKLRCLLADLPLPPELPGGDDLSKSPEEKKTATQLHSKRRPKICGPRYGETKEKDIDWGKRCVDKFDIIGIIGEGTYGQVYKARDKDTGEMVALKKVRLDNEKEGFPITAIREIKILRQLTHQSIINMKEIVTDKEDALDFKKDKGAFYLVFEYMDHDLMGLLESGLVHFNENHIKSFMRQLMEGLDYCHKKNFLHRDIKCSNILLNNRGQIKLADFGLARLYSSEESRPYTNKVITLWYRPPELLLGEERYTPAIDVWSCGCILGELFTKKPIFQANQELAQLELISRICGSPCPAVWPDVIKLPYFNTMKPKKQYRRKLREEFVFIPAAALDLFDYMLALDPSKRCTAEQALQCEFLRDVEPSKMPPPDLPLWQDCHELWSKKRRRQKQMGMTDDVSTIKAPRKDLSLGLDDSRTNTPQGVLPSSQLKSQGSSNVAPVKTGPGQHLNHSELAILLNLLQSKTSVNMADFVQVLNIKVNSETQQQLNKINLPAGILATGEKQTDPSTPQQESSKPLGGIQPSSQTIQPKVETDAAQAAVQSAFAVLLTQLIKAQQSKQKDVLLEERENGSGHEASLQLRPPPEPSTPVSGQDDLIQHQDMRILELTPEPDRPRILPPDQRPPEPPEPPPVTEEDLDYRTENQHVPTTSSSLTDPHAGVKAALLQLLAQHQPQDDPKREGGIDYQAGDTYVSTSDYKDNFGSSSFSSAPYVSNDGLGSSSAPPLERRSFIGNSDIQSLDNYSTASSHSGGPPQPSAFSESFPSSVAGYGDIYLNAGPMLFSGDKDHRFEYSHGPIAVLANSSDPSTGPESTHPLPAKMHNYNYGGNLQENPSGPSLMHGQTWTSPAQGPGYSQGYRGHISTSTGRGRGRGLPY
Sequence of UniProt P19397 (P19397 whole entry, looked up): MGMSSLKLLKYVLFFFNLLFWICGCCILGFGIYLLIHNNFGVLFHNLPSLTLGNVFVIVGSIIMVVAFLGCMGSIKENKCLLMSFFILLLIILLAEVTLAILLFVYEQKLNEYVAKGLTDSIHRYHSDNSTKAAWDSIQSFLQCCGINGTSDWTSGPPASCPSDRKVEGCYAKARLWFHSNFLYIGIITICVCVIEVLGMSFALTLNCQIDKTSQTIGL
Sequence of UniProt P21964 (P21964 whole entry, looked up): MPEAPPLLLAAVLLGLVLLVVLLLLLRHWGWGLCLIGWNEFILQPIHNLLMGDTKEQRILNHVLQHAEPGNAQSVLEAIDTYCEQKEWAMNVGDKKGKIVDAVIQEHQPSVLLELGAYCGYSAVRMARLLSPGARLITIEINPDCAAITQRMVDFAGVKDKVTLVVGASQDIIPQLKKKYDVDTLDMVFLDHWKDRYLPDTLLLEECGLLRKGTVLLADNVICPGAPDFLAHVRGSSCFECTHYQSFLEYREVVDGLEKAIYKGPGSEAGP
Sequence of UniProt Q00534 (Q00534 whole entry, looked up): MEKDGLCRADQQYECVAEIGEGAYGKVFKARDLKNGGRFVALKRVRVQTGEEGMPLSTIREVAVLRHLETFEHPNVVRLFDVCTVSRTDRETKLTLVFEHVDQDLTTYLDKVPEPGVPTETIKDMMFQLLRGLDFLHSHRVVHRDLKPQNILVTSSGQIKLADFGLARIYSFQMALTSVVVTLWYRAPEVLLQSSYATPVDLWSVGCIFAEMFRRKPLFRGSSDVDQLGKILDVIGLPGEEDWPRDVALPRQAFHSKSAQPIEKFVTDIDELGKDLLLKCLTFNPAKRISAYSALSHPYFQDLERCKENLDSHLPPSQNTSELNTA

Point of comparison: CSNK1A1 (UniProt P48729), log2 fold change -0.115. Against it:
- CNDP2 (UniProt Q96KP4) — within 0.2 log units, -0.061
- CNTN4 (UniProt Q8IWV2) — within 0.2 log units, 0.064
- CRLF3 (UniProt Q8IUI8) — within 0.2 log units, -0.015
- COQ7 (UniProt Q99807) — within 0.2 log units, -0.163
- CELF2 isoform 3 (UniProt O95319) — higher, 0.098
- COPS8 (UniProt Q99627) — within 0.2 log units, 0.07
- CBX1 (UniProt P83916) — within 0.2 log units, 0.001
- CDK5RAP3 isoform 4 (UniProt Q96JB5) — within 0.2 log units, -0.054
- CD53 (UniProt P19397) — within 0.2 log units, 0.047
- CCNK isoform 4 (UniProt O75909) — within 0.2 log units, -0.023
- COPS4 (UniProt Q9BT78) — higher, 0.112
- COASY isoform 2 (UniProt Q13057) — within 0.2 log units, -0.071
- CDKN2AIP (UniProt Q9NXV6) — within 0.2 log units, 0.01
- CDK6 (UniProt Q00534) — within 0.2 log units, -0.033
- CLUH (UniProt O75153) — within 0.2 log units, -0.094
- COPS3 (UniProt Q9UNS2) — within 0.2 log units, 0.003
- CHERP (UniProt Q8IWX8) — within 0.2 log units, -0.108
- CPSF6 isoform 2 (UniProt Q16630) — within 0.2 log units, -0.025
- CDK13 (UniProt Q14004) — within 0.2 log units, -0.124
- COMMD2 (UniProt Q86X83) — within 0.2 log units, -0.13
- CDC26 (UniProt Q8NHZ8) — higher, 0.153
- CLCN3 isoform 2 (UniProt P51790) — within 0.2 log units, -0.074
- CAMKK2 (UniProt Q96RR4) — higher, 0.106
- CHKA (UniProt P35790) — within 0.2 log units, 0.075
- CSTF3 (UniProt Q12996) — within 0.2 log units, -0.07
- CD55 isoform 7 (UniProt P08174) — within 0.2 log units, 0.081
- CSNK2A1 (UniProt P68400) — within 0.2 log units, -0.04
- CIT isoform 4 (UniProt O14578) — within 0.2 log units, -0.077

With CDC123 (UniProt O75794) the log2 fold change was -0.246 (active).
CPT1A (UniProt P50416) was tested, and the log2 fold change was 0.546 (active).
CERS2 (UniProt Q96G23) was tested, and the log2 fold change was -0.294 (active).
With CHCHD1 (UniProt Q96BP2) the log2 fold change was -0.54 (active).
For CALCOCO2 isoform 4 (UniProt Q13137), the log2 fold change was -0.355 (active).
For COMT (UniProt P21964), the log2 fold change was 0.352 (active).

The targets below were run with C[C@@H]1COCCN1C2=NC(=NC(=C2)C3(CC3)S(=O)(=O)C)C4=C5C=CNC5=CC=C4 in the same assay as above.
Procedure, shortened: as §1

Point of comparison: CIT isoform 4 (UniProt O14578), log2 fold change -0.013. Against it:
- CNDP2 (UniProt Q96KP4) — within 0.2 log units, 0.102
- CSNK1A1 (UniProt P48729) — within 0.2 log units, -0.114
- CNTN4 (UniProt Q8IWV2) — within 0.2 log units, 0.148
- CRLF3 (UniProt Q8IUI8) — within 0.2 log units, 0.048
- CDC123 (UniProt O75794) — within 0.2 log units, 0.074
- CPT1A (UniProt P50416) — within 0.2 log units, 0.02
- CERS2 (UniProt Q96G23) — within 0.2 log units, -0.054
- COQ7 (UniProt Q99807) — within 0.2 log units, 0.062
- CELF2 isoform 3 (UniProt O95319) — within 0.2 log units, 0.006
- COPS8 (UniProt Q99627) — within 0.2 log units, 0.13
- CBX1 (UniProt P83916) — within 0.2 log units, 0.043
- CDK5RAP3 isoform 4 (UniProt Q96JB5) — within 0.2 log units, 0.044
- CD53 (UniProt P19397) — within 0.2 log units, 0.005
- CCNK isoform 4 (UniProt O75909) — within 0.2 log units, 0.073
- COPS4 (UniProt Q9BT78) — within 0.2 log units, 0.064
- COASY isoform 2 (UniProt Q13057) — within 0.2 log units, 0.133
- CDKN2AIP (UniProt Q9NXV6) — within 0.2 log units, -0.132
- CDK6 (UniProt Q00534) — within 0.2 log units, -0.042
- CHCHD1 (UniProt Q96BP2) — within 0.2 log units, -0.203
- CALCOCO2 isoform 4 (UniProt Q13137) — within 0.2 log units, -0.106
- COMT (UniProt P21964) — within 0.2 log units, 0.053
- COPS3 (UniProt Q9UNS2) — within 0.2 log units, 0.047
- CHERP (UniProt Q8IWX8) — within 0.2 log units, 0.109
- CPSF6 isoform 2 (UniProt Q16630) — within 0.2 log units, 0.075
- CDK13 (UniProt Q14004) — within 0.2 log units, -0.036
- COMMD2 (UniProt Q86X83) — within 0.2 log units, 0.102
- CDC26 (UniProt Q8NHZ8) — within 0.2 log units, 0.016
- CLCN3 isoform 2 (UniProt P51790) — within 0.2 log units, 0.09
- CAMKK2 (UniProt Q96RR4) — within 0.2 log units, -0.045
- CHKA (UniProt P35790) — within 0.2 log units, -0.034
- CSTF3 (UniProt Q12996) — within 0.2 log units, 0.025
- CD55 isoform 7 (UniProt P08174) — within 0.2 log units, -0.096
- CSNK2A1 (UniProt P68400) — within 0.2 log units, 0.016

For CLUH (UniProt O75153), the log2 fold change was 0.348 (active).
